Compounds with a hit are over-represented: about 1.6% of the library has one in this group of screens.
KCNQ2 inh = rat KCNQ2 potassium channel inhibitors, primary screen, cell-based, CHO-K1, FluxOR thallium flux, B-score; B-score at 10 µM; AID 2156, 2009; Potassium voltage-gated channel subfamily KQT member 2 (Rattus norvegicus), O88943; 20 min; stronger effect = lower value; 1.1% of 310,000 active;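 active means fluorescence ratio B-score at most minus 3 library SDs, with starting brightness B-score within 2 library SDs, cut at about -5.5 in these data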
KCNQ2 pot = potentiators of rat KCNQ2 potassium channel. AID 2239, 2010. CHO-K1 KCNQ2, FluxOR thallium flux fluorescence; stronger effect = higher value. B-score at 10 µM. 0.54% of 310,000 active. Potassium voltage-gated channel subfamily KQT member 2 (Rattus norvegicus), O88943;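 active means fluorescence ratio B-score at least 3 SD of library B-scores, with initial fluorescence B-score within 3 of them, cut at about 5.3 in these data; same plate scores as AID 2156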;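 further: B-score of peak minus minimum over baseline fluorescence ratio after K+ and Tl+ stimulus; positive B-score means potentiation of KCNQ2 with more thallium influx and brighter signal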
KCNQ2 inh conf = rat KCNQ2 potassium channel inhibitors, confirmation, cell-based, thallium flux; shares compounds with KCNQ2 inh; KCNQ2-expressing cells, inhibition; stronger effect = lower value; activity change, negative = inhibition, % at 10 µM; 57% of 1,000 active
KCNQ1 spec = human KCNQ1 channel inhibition, counter-screen for KCNQ2 inhibitor project, cell-based, FluxOR thallium flux. shares compounds with KCNQ2 inh. KCNQ1-expressing cells, FluxOR thallium flux fluorescence; stronger effect = lower value. activity change, negative = inhibition, % at 10 µM. 15% of 1,000 active;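 active means activity change at least 3 SD of negative controls below their mean in both duplicate wells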;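 further: CHO cells stably transfected with KCNQ1 and depolarized by potassium stimulus; peak minus minimum fluorescence over baseline after thallium addition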
Target sequence (P51787 whole entry, looked up): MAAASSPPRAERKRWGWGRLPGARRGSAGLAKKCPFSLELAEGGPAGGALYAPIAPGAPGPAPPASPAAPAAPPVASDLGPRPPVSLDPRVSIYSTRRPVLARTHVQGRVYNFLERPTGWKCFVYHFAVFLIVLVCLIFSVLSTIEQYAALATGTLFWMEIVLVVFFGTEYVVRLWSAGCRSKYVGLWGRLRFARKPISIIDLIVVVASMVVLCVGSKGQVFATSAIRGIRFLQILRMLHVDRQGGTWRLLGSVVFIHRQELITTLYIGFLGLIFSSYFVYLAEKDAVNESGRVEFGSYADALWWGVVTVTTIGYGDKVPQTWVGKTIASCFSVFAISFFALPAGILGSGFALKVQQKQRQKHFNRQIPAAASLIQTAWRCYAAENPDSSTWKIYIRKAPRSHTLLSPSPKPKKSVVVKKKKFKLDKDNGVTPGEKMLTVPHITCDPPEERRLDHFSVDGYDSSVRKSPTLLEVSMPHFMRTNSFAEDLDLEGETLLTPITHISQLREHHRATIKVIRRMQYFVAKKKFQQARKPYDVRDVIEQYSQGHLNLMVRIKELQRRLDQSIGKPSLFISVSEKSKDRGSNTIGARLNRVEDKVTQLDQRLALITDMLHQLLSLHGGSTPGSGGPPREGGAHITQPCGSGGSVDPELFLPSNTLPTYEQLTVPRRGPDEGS
CHO parental ctr = thallium flux change in parental CHO cells, counter-screen for KCNQ2 inhibitor project; shares compounds with KCNQ2 inh; stronger effect = lower value; activity change, % at 10 µM; 14% of 1,000 active
KCNQ2 inh confirm = rat KCNQ2 channel inhibitors, confirmation, cell-based, automated patch clamp, single concentration; calls only at 10 µM; shares compounds with KCNQ2 inh; KCNQ2-expressing cells, automated patch clamp current; 49% of 550 active
Numbers stand for hits; n = inactive; x = no result shown; + = active, no number. Unless noted, how the calls were made is not given here.

SMILES	KCNQ2 inh	KCNQ2 pot	KCNQ2 inh conf	KCNQ1 spec	CHO parental ctr	others
COC(=O)/C(=C\C(=O)c1ccccc1)Nc1cccc(C(F)(F)F)c1	-7.82	n	n	n	n
COc1ccc(C(C)=O)cc1CSCC(=O)O	n	n	x	x	x
O=C(NCC(c1ccco1)N1CCc2ccccc2C1)c1ccc(Br)cc1 (configuration not stated)	-9.7	n	-37%	n	n	KCNQ2 inh confirm=+
C=C(C)c1cccc(C(C)(C)NC(=O)N(Cc2ccccc2)Cc2ccco2)c1	-8.7	n	-23%	n	n	KCNQ2 inh confirm=n
O=C(CSC1=NCCS1)NC(c1ccccc1)c1ccccc1	-8.2	n	-42%	-34%	-32%	KCNQ2 inh confirm=+
CC1CCCC(NC(=O)C2CCN(S(=O)(=O)c3cccc4nonc34)CC2)C1C (configuration not stated)	n	n	x	x	x
CC(=O)N1CCN(c2nc(CC(C)C)c3c(c2C#N)CCC3)CC1	n	x	x	x	x
O=C(O)CCCSc1nccn1-c1ccccc1	n	x	x	x	x
O=c1c(Cl)c(Cl)cnn1Cc1nnc(-c2ccc(Cl)cc2)o1	n	n	x	x	x
OCCN1CCN(CC(O)COc2ccc(Cl)cc2)CC1 (configuration not stated)	n	n	x	x	x
COc1ccc(Cl)cc1C(=O)OCC(=O)N(C)CC(=O)Nc1ccc(F)cc1	n	n	x	x	x
Cc1cc(C)c(S(=O)(=O)N2CCN(C(=O)CCn3nc(C)c(C)c3C)CC2)c(C)c1	n	x	x	x	x
CN(c1ccccc1)S(=O)(=O)c1cccc(NC(=O)c2ccc3ncsc3c2)c1	-7.4	n	n	n	n
CC(C)C(c1nnnn1Cc1ccccc1)N(Cc1ccco1)Cc1cccs1 (configuration not stated)	-9	n	-44%	-45%	-41%	KCNQ2 inh confirm=n
Cc1noc(-c2ccc(C(F)(F)F)cc2)c1NC(=O)Nc1ccc(Cl)cc1	n	n	x	x	x
Cc1cccc(N2CCN(C(=O)C3CC(=O)N(C4CCCC4)C3)CC2)c1C (configuration not stated)	n	x	x	x	x
O=S(=O)(c1ccc2oc(=S)[nH]c2c1)N1CCCCC1	n	x	x	x	x
CCn1cc(C(=O)N[C@@H](CCSC)C(=O)NC(C)(C)CO)c(=O)c2cc3c(cc21)OCO3	n	n	x	x	x
N#CCCN(Cc1cccs1)C(=O)Nc1ccccc1	n	n	x	x	x
NC(=O)c1ccccc1NC(=O)c1ccoc1	n	n	x	x	x
Cc1onc(-c2c(F)cccc2Cl)c1C(=O)Nc1cccc(S(=O)(=O)NCc2ccco2)c1	n	x	x	x	x
CCOc1ccc2c(c1)-c1c(ssc1=S)C(C)(C)N2C	-7	n	n	n	n
CC(=O)c1cccc(NC(=O)C(C)N2CCc3ccccc3C2)c1 (configuration not stated)	n	x	x	x	x
O=C(Nc1cccc(Cl)c1)C1CC1c1ccccc1 (configuration not stated)	n	n	x	x	x
O=C(c1ccco1)N(CCC(c1ccccc1)c1ccco1)Cc1ccccc1 (configuration not stated)	-7.7	n	-26%	n	n	KCNQ2 inh confirm=+
SMILES	KCNQ2 inh	KCNQ2 pot	KCNQ2 inh conf	KCNQ1 spec	CHO parental ctr	others
Cc1ccc(-n2c(-c3ccc(Br)cc3)c[n+]3c2CCc2ccc4cccnc4c2-3)cc1	-12.3	n	-45.0%	-36.5%	-30.5%
O=C(/C=C/c1ccccc1Br)c1ccc2c(c1)OCO2	-6.8	n	n	n	n
Cc1sc(NC(=O)C2=COCCO2)nc1-c1ccc(Cl)cc1	n	x	x	x	x
COc1c(Cl)cc(Br)c(OC)c1C(=O)NC(=O)Nc1nc(C)cc(C)n1	n	x	x	x	x
O=C(/C=C/c1ccccc1)c1cc(Br)ccc(=O)c1O	n	n	x	x	x
Cc1cc(-c2nnc(-c3ccccc3)c(-c3ccccc3)n2)c(C)o1	-9.9	n	n	n	n
